Sampled rows, rich in hits. Any-hit rate of the full collection: about 4%.
Caspase-1 inhib – caspase-1 (human) inhibition, allosteric or competitive; Caspase-1 enzyme, Ac-WEHD-AFC fluorogenic rate; Potency, µM (series often up to 57.5 µM), usual class: inhibitors; 75,000 tested, 0.03% active; AID 900
PK Bst – modulators of Bacillus stearothermophilus pyruvate kinase; 51,000 tested, 1.2% active; purified pyruvate kinase, luminescence ATP production; ribose 5-phosphate activator present at AC10; Potency, µM; in the data active = potency below about 11 µM; inconclusive = mostly about 12 µM to 25 µM;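 the screen sought inhibitors and activators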
TSHR agonist – activates the human thyroid stimulating hormone receptor; AID 926; 73,000 tested, 0.48% active; Potency, µM (doses to about 57.1 µM), actives largely listed as activators; HEK293-CNG-TSHR cells (CNG channel as cAMP sensor), membrane potential dye, cAMP; P16473; active = well fitted activation curve with a large enough effect in the main read-out, with a control signal flat, not every such curve was filed as active; inconclusive = small, poorly fitted or top-dose-only effect, or a change in a side signal; inactive = no such curve, though single readings can be large or run the other way; reference of the percent scale not stated here;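 note: the control signal comes from parental cells without the receptor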
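HEK 293 cells stably expressing TSHR and a cAMP-gated CNG channel; parental CNG-only cells as counterscreen. Cells preloaded 60 min with membrane potential dye plus 100 uM RO 20-1724, then compound 30 min; fluorescence read at 590 nm.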
HEK293 cAMP cs – raises cAMP in parental HEK293 cells, TSHR agonist counter-screen; parental HEK293 CNG cAMP sensor, membrane potential fluorescence; Potency, µM (top dose mostly 57.1 µM), most hits filed as activators; 73,000 tested, 2.5% active; note: nearly all actives have a fitted effect of over 55% in size
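Counterscreen for endogenous-receptor signalling: CNG-channel HEK 293 cells report cAMP rise by membrane depolarization. After 60 min dye equilibration with 100 uM RO 20-1724, compounds incubated 30 min before bottom-read fluorescence at 590 nm.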
Casp7 inh – caspase-7 (human) inhibition, allosteric or competitive; AID 889; P55210; 75,000 tested, 0.02% active; recombinant caspase-7, Ac-DEVD-AFC fluorescence rate; Potency, µM (series often up to 57.5 µM), hits mostly inhibitors; active = well fitted inhibition curve with a large enough effect in the main read-out, with a control signal flat, not every such curve was filed as active; inconclusive = small, poorly fitted or top-dose-only effect, or a change in a side signal
GBA mod – human lysosomal glucosylceramidase modulation; P04062; purified enzyme, resorufin glucoside fluorescence (screen aimed at inhibitors), 20 min; Potency, µM; 48,000 tested, 1.1% active; in the data active = potency below about 15 µM; inconclusive = mostly about 16 µM to 33 µM;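 note: the screen sought inhibitors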
Target sequence (P04062 whole entry, looked up): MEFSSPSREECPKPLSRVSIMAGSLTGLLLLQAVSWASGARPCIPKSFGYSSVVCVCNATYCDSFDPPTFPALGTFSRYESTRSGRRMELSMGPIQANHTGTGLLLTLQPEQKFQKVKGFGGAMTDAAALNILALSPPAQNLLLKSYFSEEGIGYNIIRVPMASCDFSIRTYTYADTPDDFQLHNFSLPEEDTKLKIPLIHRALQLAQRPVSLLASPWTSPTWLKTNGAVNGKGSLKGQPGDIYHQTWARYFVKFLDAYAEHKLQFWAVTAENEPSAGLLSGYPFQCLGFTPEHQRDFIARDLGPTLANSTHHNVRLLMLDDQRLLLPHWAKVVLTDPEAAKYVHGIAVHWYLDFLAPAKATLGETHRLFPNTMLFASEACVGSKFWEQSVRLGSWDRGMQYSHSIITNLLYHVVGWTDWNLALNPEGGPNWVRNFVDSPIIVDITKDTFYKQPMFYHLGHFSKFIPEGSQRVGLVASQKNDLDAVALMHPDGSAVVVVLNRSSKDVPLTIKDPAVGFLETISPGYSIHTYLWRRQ
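Wild-type enzyme at 0.2 nM final in 50mM citric acid/KH2PO4, 10mM sodium taurocholate, 0.01% tween-20, pH 5.9, with resorufin beta-D-glucopyranoside at 30 uM final. Compounds titrated, 20 min at RT, red fluorescence read; AC50 from titration.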
HEK293 cAMP cnt – raises cAMP in parental HEK293 cells lacking TSH receptor; activity change, negative = inhibition, % at 32.9 µM; shares compounds with TSHR agonist; parental HEK293 CNG biosensor, cAMP membrane potential fluorescence; AID 953; 150 tested, under 10 active
Hits are given with their value; - = inactive; ? = inconclusive; . = not tested or not shown; [ ] = another dose, or the depositor's remark. Unless noted, calls come from the whole dose curve; as a rule, active = well fitted curve in the direction sought with a large enough effect; inconclusive = small, poorly fitted or top-dose-only effect, or another doubt; inactive = no such curve, though single readings can be large; an effect the other way counts as inactive or inconclusive.

SMILES	Caspase-1 inhib	PK Bst	TSHR agonist	HEK293 cAMP cs	Casp7 inh	GBA mod	others
C=CCNC(=O)c1ccc(C)cc1Cl	-	.	-	-[11.4 µM]	-	.
O=C(O)CC[C@@H](NC(=O)c1ccccc1C(=O)O)C(=O)O	-	.	-	-	-	.
c1ccc2c(N3CCCC3)nc(-c3ccncc3)nc2c1	-	-	?	?	-	-
COc1ccc(CNc2nc(-c3cccnc3)nc3ccccc23)c(OC)c1	-	.	?	?	-	.
Cc1cccc(OCC(=O)OCC(=O)c2c(N)n(C)c(=O)n(C)c2=O)c1	-	-	13µM	-	-	-	HEK293 cAMP cnt=-
CCN(CC)S(=O)(=O)c1ccc(Cl)c(C(=O)NC2CCCC2)c1	-	.	.	-	-	.	HEK293 cAMP cnt=?
COC(=O)[C@@]1(Cc2ccc(F)cc2)[C@H]2c3cc(C(=O)N(C)C)n(Cc4cc(F)c(F)c(F)c4)c3C[C@H]2CN1C(=O)c1ccccc1	-	.	-	-	-	.
CCN(C(=O)CN1CCCc2ccccc21)c1c(N)n(Cc2ccccc2)c(=O)[nH]c1=O	-	-	-	-	-	-
CC(=O)Nc1ccc2c(c1)/C(=C/c1ccc([N+](C)(C)C)cc1)c1ccccc1-2	-[11.5 µM]	.	-[11.4 µM]	-[11.4 µM]	-[11.5 µM]	.
COC(=O)CNC(=O)C12CC3(C)CC(C)(CC(C)(C3)C1)C2	-	-	13µM	-	-	-	HEK293 cAMP cnt=-
O=c1cnc2cnc(Oc3ccccc3)nc2n1CCc1ccccc1	-	.	?	1.6µM	-	.
CCNc1ncc2nc(CCc3ccccc3)c(=O)n(Cc3cccc(OC)c3)c2n1	-	.	-	-	-	.
c1csc(CCNc2ncnc3sc4c(c23)CCC4)c1	-	.	?	20µM	-	.
CN1C(=O)N(C)C2(c3ccccc3)Nn3c(s/c(=C/c4ccco4)c3=O)=NC12c1ccccc1 (stereo unspecified)	-	-	1.6µM	-	-	.	HEK293 cAMP cnt=-
COc1ccc(Cc2nnc3n2N=C(c2cc4ccccc4o2)CS3)cc1OC	-	-	?	25µM	-	-
NC(=O)c1nsc(C(=O)N(CC(=O)NCc2ccc3c(c2)OCO3)C2CCCCC2)c1N	-	-	2µM	-	-	-	HEK293 cAMP cnt=-
CCN1C(=S)SC(=O)C1=C1C=C(C)N(CCOC)C(C)=C1	-	.	?	-	-	14.8
Oc1ccccc1Cn1c(-c2ccccc2O)nc2ccccc21	-	-	10µM	-	-	.	HEK293 cAMP cnt=-
CCOC(=O)N1CCC(NC(=O)c2ccc(CNS(=O)(=O)c3ccc(F)cc3)cc2)CC1	-	-	25µM	-	-	-	HEK293 cAMP cnt=-
CCOc1ccc(NC(=O)C(C)SC(N)=O)cc1 (stereo unspecified)	-	.	-	-	-	.	HEK293 cAMP cnt=-
S=C1N[C@H](c2ccccc2)N[C@H](c2ccccc2)S1	-[11.5 µM]	.	?	-[11.4 µM]	-[11.5 µM]	.
CC(=O)NC(Cc1ccc(C(C)C)cc1)C(=O)NC1CCN(c2nc(C)cc(C)n2)CC1 (stereo unspecified)	-	-	.	-	-	?
COc1ccc(S(=O)(=O)N(C)CC(=O)N2CCCCCC2)cc1OC	-	-	-	-	-	-	HEK293 cAMP cnt=-
NC(N)=N/N=C(\c1ccc(Cl)cc1)C1CC1	-[11.5 µM]	.	-[11.4 µM]	-[11.4 µM]	-[11.5 µM]	.
COc1ccc(Nc2cc(C)nc(N3CCOCC3)n2)cc1	-	1.5	-	-	-	11
SMILES	Caspase-1 inhib	PK Bst	TSHR agonist	HEK293 cAMP cs	Casp7 inh	GBA mod	others
N=C(N)S[C@H]1c2ccccc2-c2cc([N+](=O)[O-])ccc21	-[11.5 µM]	.	-[11.4 µM]	-[11.4 µM]	-[11.5 µM]	.
Cc1noc(/C=C/c2ccco2)c1S(=O)(=O)N1CCC(C(=O)NCc2ccco2)CC1	-	-	32µM	-	-	-	HEK293 cAMP cnt=-
COc1ccc(C(=O)N=c2nc3ccccn3s2)cc1	-	0.68	-	-	-	-
COC(=O)[C@@]1(Cc2ccc(OC)cc2)[C@H]2c3cc(C(=O)N(C)C)n(Cc4ccc(O)c(OC)c4)c3C[C@H]2CN1C(=O)c1ccccc1	-	.	?	?	-	.
COc1ccc(-c2cc(C(=O)N/N=C/c3ccc(O)cc3)[nH]n2)cc1	-	.	-	-	-	.
CN(C)c1cc(-c2cccc(NS(C)(=O)=O)c2)ncn1	-	.	?	?	-	.
COc1ccc(-c2nc(CS(=O)(=O)CC(=O)NCCc3cc(OC)ccc3OC)c(C)o2)cc1	-	-	?	25µM	-	-

Screens (PubChem)
